Results taken from PubChem BioAssay AID1508600 (Functional Genomics Laboratory (NCATS/FGL), 2020).
The whole screen tested about 53,000 sequences, of which about 3,700 (7%) were called active.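 How the source made its calls: active means gene knockdowns whose robust z-score for IL-1 alpha signal is at least 2 or at most -2, so actives lie on both sides; inactive means the rest.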 Shown is part of a subset that was picked to be rich in actives.

Assay: Components of the Cytosolic LPS Sensing Pathway: Gene Identification via Genome-wide siRNA Screen;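 further: robust z of the log signal after scaling to non-targeting control siRNA wells of the plate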
Settings: RAW264.7 macrophages, IL-1a HTRF, actives lie on both sides, screened at 100 nM (by protocol), cells primed 5 h with Pam3CSK4 first
How it was run: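 Read-out: IL-1a HTRF on supernatant, divided by plate negative-control median ×100, log-transformed and converted to robust z-score. Cells were RAW264.7 given 100 nM siRNA, Pam3CSK4-primed 5 hours, then LipidA-transfected 24 hour.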

Sequence	z-score
GGAGAAAAAAUUCUUAUCCTT against Prmt2	-0.31 (inactive)
GGACUGAAGUGAAAUAAAUTT against Trav13-5	-0.949 (inactive)
GGUCAUCUCAGACCUCCUCTT against Pde6a	-0.275 (inactive)
CCUUUGCCUAUGUUUACCATT against Ropn1l	0.851 (inactive)
GGAGAAUCCUGUUUUUUGUTT against Elp4	0.43 (inactive)
GCAGAGGGUUUUCCAAGCGTT against Ddx4	-0.631 (inactive)
GGUCUACUCUUCAUAUCGCTT against Rab3d	-0.566 (inactive)
GGAGGAGCGUACUAUUUAATT against Slc12a2	3.34 (active)
GCCGGGAGAAAUAAAUGGUTT against Mif	-0.654 (inactive)
CCUCACGGCCUUAUAUCUCTT against Fmod	-1.8 (inactive)
GGAAGUGGAACACAUGAUCTT against Zfp346	-0.449 (inactive)
GUUACUUUGAUGUUGUCUATT against Pdgfrl	0.817 (inactive)
GGAAGCAGAAGCUAAAGUGTT against Ubap1	2.11 (active)
CGGAGUAAACAAUACAGUCTT against Gnmt	2.26 (active)
GCAGAAGUCUCGUAUCCAGTT against Arl6ip4	0.337 (inactive)
GGAGAGUCCACUAAUACUGTT against Dmrt3	0.217 (inactive)
GGGAUUCCAGACAUGGGAATT against Alg9	-0.191 (inactive)
GGAGAUUGACCUGGUCAACTT against Cav1	1.44 (inactive)
GCUCAGCUGUGGGUAAUACTT against Raver2	-2.77 (active)
GGCUUUGAGAUAUGAACAGTT against Arrdc2	2.53 (active)
GGCUCUGACCAAGAAUGAUTT against Cpsf1	1.27 (inactive)
GGUUUACUGUGAAAAAAGATT against Morc2b	0.0774 (inactive)
GGCAUUAUCUACAUGCACATT against Olfr1287	0.228 (inactive)
GGCUGUCACCCUACAUGACTT against Uba1	0.0469 (inactive)
CUUUUACACCAUCAUGACGTT against Mrgpra5	-2.06 (active)
GGAGUUAAACCACUCAAGATT against Ceacam11	-0.262 (inactive)
GGCUCACUCUCCAUUCUACTT against Asb6	-0.902 (inactive)

Sequence	z-score
GGUAUGAUGAAAAUACACATT against Mmp1a	2.56 (active)
GGCCAUUGAGUGCUCCUACTT against Dhcr7	-0.113 (inactive)
GGAGAAGACACAGAGAACCTT against Pkd2l1	0.645 (inactive)
GGAAUUAACAGAGAAGAAATT against Rgs13	-0.848 (inactive)
GGAGUAAACCUACUGCUCATT against Esam	2.14 (active)
GCCGCUAUCGUCUUUAUCATT against Ptk7	0.00632 (inactive)
GGUGAAUGUAUAAGUUAUGTT against Icam1	1 (inactive)
GCAGACAGCUUCUCACUAUTT against Tmem114	-0.431 (inactive)
CGUUUCCUGCUCAAAUCCUTT against Abhd2	-1.17 (inactive)
GGCGAGAAACCUUUCAGAUTT against Zic4	4.72 (active)
CCAUGUUCGGACGUGGUCUTT against Shkbp1	-1.17 (inactive)
GGAAUUUAAGGAAGCUGCUTT against Homer1	-0.698 (inactive)
CCAUACAUAAAAAGCCGCCTT against Il1rl1	1.29 (inactive)
ACUUCACCAUGGUACCCGGTT against Tspo	1.06 (inactive)
CAAGAAGGUCAUGUUAUUGTT against Olfr106-ps	0.495 (inactive)
GCUACUGAACGAGAAUGCCTT against Zc3h12a	0.394 (inactive)
GGUAUAAAGAACUCUGUCATT against Cep78	-2.49 (active)
CGAUUUCACAAAAACAUGATT against Vta1	-0.394 (inactive)
GGUGUCUACUCUGAGUUGCTT against Pan2	1.94 (inactive)
GCCUUGUGACAGCAUUAGUTT against Slc6a13	-0.0361 (inactive)
GGUAAUUGAGUUUGACGAUTT against Ptprf	0.585 (inactive)
GGGUGUCUUCAACAAGUACTT against Dnttip1	-1.71 (inactive)
GCAAAUUUUAUCAACCGCATT against Mical3	-0.0618 (inactive)
GGACCGCUUCAACAGUAUGTT against Tcfl5	-0.525 (inactive)
GCCAGUGGUAUCUGGAAGUTT against Brca2	0.0865 (inactive)
GCACGGAAGACUUACGAACTT against Cstf3	0.439 (inactive)
